# Pf Dd2 inh = Plasmodium falciparum Dd2 growth inhibition; P. falciparum Dd2 growth, SYBR Green, 72 h; Potency, µM (top dose mostly 28.9 µM), hits mostly inhibitors; actives 4.3% (n = 120,000); AID 1347417; active = well fitted inhibition curve with a large enough effect; also: nearly all actives have a fitted effect of over 65% in size
#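 Readout: SYBR Green fluorescence, 485 nm excitation, 535 nm emission, after ~16 h lysis at 37C. Before that, Dd2-infected red cells (2.5% hematocrit) grew 72 h with compound, 29 uM top final concentration.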
# Numbers stand for hits; 0 = inactive; [ ] = dose if it differs, or a comment. The sample as a whole holds a higher share of hits than the screen did.
SMILES,Pf Dd2 inh
O=C(CCC1CCN(c2cc(NC3CC3)ncn2)CC1)N1CCN(c2ccccc2F)CC1,0
COc1ccc(-n2c(SCCC(C)C)nc3sc4c(c3c2=O)CC(C(C)C)OC4)cc1 (stereo unspecified),0
Cc1noc(C)c1CN1CCCN(S(=O)(=O)c2ccccc2)CCC(=O)NCC1,0
COc1ccccc1C(=O)Nc1ccc(C(O)[C@H]2COCC(=O)N2)cc1 (stereo partly specified),0
Cc1cc(C)n(CCc2nc3c4ccccc4nc(N4CCN(c5ccccc5F)CC4)n3n2)n1,0
O=C1NC2(CCN(C(=O)C3CCCC3)CC2)COc2ccccc21,0
COc1ccc(C2CC(=O)c3c([nH]c(C(=O)OCc4ccccc4)c3C)C2)cc1 (stereo unspecified),0
CCOc1ccccc1C(=O)NCc1nnc2ccc(-c3ccc(C)c(C)c3)nn12,0
Cc1cccc(C(=O)NCCC2CCN(C(=O)Nc3ccc(F)cc3)CC2)c1,0
O=C(NCc1ccco1)N[C@@H]1CCOC[C@H]1OCc1ccccc1,0
COc1ccc(CSc2nc3ccncc3n2CC(=O)Nc2ccc(C)c(F)c2)cc1,0
O=C(Cn1cccc1-c1nc(-c2ccc3c(c2)OCO3)no1)Nc1ccccc1,2.8µM
COCCNC(=O)CCc1cc2cc(OC)ccc2[nH]c1=O,0
CCCCNC(=O)CCCN1C(=O)COc2ccc(C(C)(C)CC)cc21,0
COc1ccc(N2CCN(C(=O)CC3CCCCN(C)C3=O)CC2)cc1 (stereo unspecified),0
COc1ccc(CN2CC3(CCN(S(=O)(=O)c4cn(C)cn4)CC3)C2=O)cc1,0
Cc1cc(C(=O)N2CCc3c(nc(C)nc3N(C)C)C2)c2cccc(C)c2n1,0
COc1ccc(OCC(=O)NCc2ccc3c(c2)CCN3C(=O)c2ccccc2)cc1,0
COc1cc2nc(NCc3ccccc3)n3nc(-c4ccccc4)nc3c2cc1OC,0.316µM
O=C(Cc1ccccn1)N1CC(COc2ccccc2)C2(C1)CN(c1ccccc1)C2 (stereo unspecified),0
O=C(Nc1ccccc1)N1CC(Oc2cccc(-c3nc(-c4ccccc4)no3)c2)C1,0[5.79 µM]
CCC(CC)C(=O)NC[C@@H]1C=C(C)[C@H](Cc2nc3ccc(F)cc3[nH]2)C[C@H]1C(C)C,0
CCOC(=O)CCCOc1cccn2c(=O)c(-c3cc(C)n(-c4ccccc4)n3)c(C)nc12,0
O=C(Cn1cc(S(=O)(=O)Cc2ccccc2F)c2ccccc21)Nc1ccc(F)c(Cl)c1,0
COc1cccc(CN2CCCC(Nc3cc(N)ncn3)C2)c1 (stereo unspecified),0
SMILES,Pf Dd2 inh
CCn1c2c(c(=O)n1-c1ccccc1)CCN(C(=O)Cc1ccc3c(c1)OCO3)C2,0
COc1ccc(OC)c(NC(=O)CSC2=Nc3ccccc3C3=NC(CC(=O)NCc4ccco4)C(=O)N23)c1 (stereo unspecified),0
O=C(CC1=CCCCC1)N1C[C@@H](CO)[C@H](c2ccccn2)C1,0
CN(C)c1ccc(CNC(=O)CCCN2C(=O)CCn3nc(-c4cccn4C)cc32)cc1,0
Cc1noc([C@@H]2CC(F)(F)CN2C(=O)c2ccc3c(c2)OCO3)n1,0
COC(=O)CNC(=O)C1CCN(S(=O)(=O)c2cccc3nsnc23)CC1,0
COC[C@@H]1CN(Cc2cnn(C)c2)C[C@H]1c1ccncc1,0
C[S+](=O)([O-])N1Cc2ccccc2CC2(CCCCN2Cc2ccccn2)C1 (stereo unspecified),0
C=CCC1(C(=O)O)CCCN(Cc2cc(Cl)ccc2OCC(=O)O)C1 (stereo unspecified),0
c1ccc(CN2Cc3[nH]cnc3C[C@H]2c2nc(-c3ccccc3)no2)cc1,13µM
Cc1ccc(C(=O)N2C[C@H](c3nc(-c4ccccc4)no3)[C@@H](C)C2)cn1,0
O=C1c2cnc(-c3cc(F)cc(F)c3)nc2OCCN1Cc1ccccc1,0
CCCCN1C(=O)c2[nH]nc(-c3ccccc3O)c2C1c1ccc(OCc2ccccc2)c(OC)c1 (stereo unspecified),11µM
O=C(Nc1cccc(Cl)c1)c1c(NC(=O)C(F)(F)F)sc2c1CCCC2,12.6µM
CN(C)c1ccc2ncc(Nc3ccccc3)n2n1,0
CCCN(c1ccccc1CC)S(=O)(=O)c1ccc2c(c1)CC(C)N2C(=O)C1CC1 (stereo unspecified),8.91µM
CC(C)c1nncn1C1CCN(S(=O)(=O)c2cc(F)ccc2F)CC1,0
O=[S+]1([O-])NCC2(CCN(Cc3ccccc3)C2)Nc2ccccc21 (stereo unspecified),0
O=C(Nc1ccc2c(N3CCCC3)ncnc2c1)c1ccccc1Cl,13µM
Cc1cccc(C(=O)N2CCC[C@H]2c2nc(-c3ccccc3)no2)c1,0
NC(=O)c1cc[nH]c1C1CCCN(Cc2ccc(Br)o2)C1 (stereo unspecified),0
O=C1CC(c2ccccc2)N(C(=O)CNC(=O)NCCc2ccccc2)CCCCCN1 (stereo unspecified),0
COc1ccc(-c2noc(-c3nc(-c4ccc5c(c4)OCO5)no3)n2)c(OC)c1,0
O=C(Cc1ccc(C(F)(F)F)cc1)N1CCC2OCCN(Cc3ccccc3)C(=O)C2C1 (stereo unspecified),0
CCOC(=O)c1c(C)n(-c2ccccc2)c2ccc(OC(=O)c3ccccc3)cc12,2.82µM
SMILES,Pf Dd2 inh
COc1ccc(-c2cc(C(=O)NCC[S+](C)(=O)[O-])c3c(c2)N(C)CCO3)cn1,0
O=C(Cn1nc2n(c1=O)CCCCC2)N1CCN(c2ccc(F)cc2)CC1,0
COCCc1noc(C2CN(C(=O)C3CCOC3)C2)n1 (stereo unspecified),0
CC(C)n1cc(CN2CC[C@@H](c3ccc4ccccc4c3)[C@H](O)C2)cn1,10µM
O=C1N(CCCCOc2ccccc2)c2ccccc2NC12CCNCC2,7.9µM
O=C(/C=C/c1cn(CC(O)CN2CCCCCC2)c2ccccc12)c1ccc(Br)cc1 (stereo unspecified),10µM
CC(C)n1nc(OC(C)(C)C(=O)NCc2cnccn2)c2cc(CN3CCOCC3)ccc21,0
CN(CC1CCOC1)C(=O)Nc1ccccc1Cl (stereo unspecified),0[5.79 µM]
Cc1cccnc1CN(C)C(=O)C1CCC(=O)N(CCc2cccc(F)c2)C1 (stereo unspecified),0
COc1ccc(CN2CCOC[C@H](Oc3ccccc3)C2)cc1,7.1µM
Cc1ccsc1C(=O)N1CCCC(c2noc(COc3ccccc3F)n2)C1 (stereo unspecified),0
OCC1(CN2CCCC2)CCN(Cc2ccc(Cl)cc2F)CC1,0
CNC(=O)N1CCC2(CC1)CC(N1CCN(c3ccccn3)CC1)CCO2 (stereo unspecified),0

# Screening results from PubChem.
